Rows were chosen to be rich in hits. Some 19% of all compounds tested hit in one or more screens of this group.
IL-1B inflam inh: inflammasome signaling inhibition, IL-1 beta readout. actives 4.7% (n = 360,000). AID 743279. activity change, % at 57.5 µM. THP-1 LPS/ATP IL-1B secretion, AlphaLISA, 16 h; hits give low values; in the data active = activity change below about -50%; inconclusive = mostly about -30% to -49%
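Secreted IL-1B measured by AlphaLISA bead assay after 16 h compound exposure of THP-1 cells; compounds (final up to 57.5 uM) added 1 h before LPS (250 ng/mL) and ATP (1.25 mM) stimulation; lower signal means less secretion.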
ELG1 DNA repair: ELG1-dependent DNA repair inhibition | HEK293T ELG1-luciferase reporter, luminescence, 16 h; DNA damage induced by 5-fluorouridine | Potency, µM (highest dose often 46.1 µM), usual class: inhibitors | actives 2.3% (n = 330,000); note: nearly all actives have a fitted effect of over 55% in size
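Cells (2,000 per well) received 5-fluorouridine plus test compound or DMSO and were incubated 16 hr at 37 °C, 5% CO2. Luciferase activity was read by luminescence 30 min after ONE-Glo addition; signal suppression marked inhibition of damage-induced ELG1 function.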
HT1080 IDH1KD tx: toxicity to HT-1080 IDH1 knockdown cells (counter line); HT-1080 IDH1 knockdown viability, ATP luminescence, 48 h; Potency, µM (top dose mostly 46.1 µM), usual class: cytotoxic; actives 2% (n = 360,000); AID 686971
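In this qHTS, HT-1080 cells depleted of IDH1 are exposed for 48 h at 37 °C to compound titrations. Toxicity is scored from CellTiter-Glo luminescence, with DMSO as full viability and medium alone as none.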
DT40 TDP1 no CPT: qHTS for Inhibitors of human tyrosyl-DNA phosphodiesterase 1 (TDP1): qHTS in cells in absence of CPT. DT40 Tdp1-/- hTDP1 cells, no CPT, ATP luminescence, 48 h. Potency, µM (top dose mostly 46.2 µM), actives largely listed as inhibitors. actives 15% (n = 420,000). AID 686978, 2013; note: nearly all actives have a fitted effect of over 55% in size
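Stably hTDP1-transfected Tdp1-null chicken DT40 cells were treated with library compounds minus camptothecin and grown for at least 48 hr at 37 °C, after which cellular ATP was quantified by luminescence.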
HT1080-NT tox: kills 2HG-producing HT-1080-NT fibrosarcoma cells. actives 1.6% (n = 360,000). Potency, µM (highest dose often 46.1 µM), most hits filed as cytotoxic. HT-1080-NT fibrosarcoma viability, CellTiter-Glo ATP luminescence, 48 h;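 note: NT is the 2HG producing partner of a matched IDH1 knockdown line; nearly all actives have a fitted effect of over 55% in size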
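Compounds were tested in concentration-response format on HT-1080-NT cells for 48 hours at 37 degrees C. Cell viability came from CellTiter-Glo luminescence; curves were classified by r2, response magnitude and activity.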
TDP1 cell CPT: growth inhibition of DT40 Tdp1-/-;hTDP1 cells with camptothecin (screen for TDP1 inhibitors). chicken DT40 Tdp1-/-;hTDP1 cells + 20 nM CPT, ATP luminescence, 48 h. Potency, µM (top dose mostly 46.2 µM), hits mostly inhibitors. actives 12% (n = 420,000). AID 686979; note: nearly all actives have a fitted effect of over 55% in size
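Chicken DT40 Tdp1-/- cells complemented with human TDP1, 400 cells/well, exposed to compounds plus 20 nM camptothecin for at least 48 h at 37 C; viability read as ATP content by CellTiter-Glo luminescence.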
Hits are given with their value; . = inactive; ? = inconclusive; / = no result shown. Unless noted, calls come from the whole dose curve; as a rule, active = well fitted curve in the direction sought with a large enough effect; inconclusive = small, poorly fitted or top-dose-only effect, or another doubt; inactive = no such curve, though single readings can be large; an effect the other way counts as inactive or inconclusive.

SMILES	IL-1B inflam inh	ELG1 DNA repair	HT1080 IDH1KD tx	DT40 TDP1 no CPT	HT1080-NT tox	TDP1 cell CPT
CC(=O)c1ccc(N2CCN(C(=O)c3ccco3)C(C)C2)c(F)c1 (stereo not given)	.	.	.	26µM	.	?
CCCNC(=O)C1(C)CCN(C(=O)C2(c3ccc(Cl)cc3)CCCC2)C1 (stereo not given)	.	/	.	?	.	?
CSc1ccccc1NC(=O)Nc1ccc(F)c(Cl)c1	?	?	.	?	.	?
CN(CCC(=O)Nc1ccc(Br)cc1)Cc1ccccc1	-62	.	.	?	?	?
CCCCCCn1c(=O)n2n(c1=O)C[C@]1(OC(=O)Nc3c(C)noc3C)CN(S(=O)(=O)c3ccc(C)cc3)C[C@]1(O)C2	.	/	.	21µM	.	?
NC(=S)NN=C(Cc1ccccc1)Cc1ccccc1	.	?	.	3.7µM	.	5.8µM
COc1ccc(Cl)cc1NC(=O)CN1C(=O)NC(Cc2c[nH]c3ccccc23)C1=O (stereo not given)	-57	?	.	?	.	?
Brc1ccccc1-c1nnc2sc(Cc3ccccc3)nn12	-56	.	.	.	.	.
CCOC(=O)c1c(NC(=O)Cn2nc(C(=O)O)c3ccccc3c2=O)sc(CC)c1C	.	.	.	.	.	.
CCOC(=O)c1cccc(NC(=O)CCn2cccc2)c1	.	?	.	.	.	.
COc1cc(C(=O)N/N=C/c2sc(=O)n(-c3ccccc3)c2Cl)cc(OC)c1OC	-71	.	.	?	.	?
CC(=O)c1ccc(Nc2nc(C(N)Cc3ccc(C(F)(F)F)cc3)cs2)cc1 (stereo not given)	?	/	?	16µM	?	15µM
O=C(/C=C/c1ccc(Cl)cc1Cl)N(Cc1ccc(Cl)cc1)C1CCS(=O)(=O)C1 (stereo not given)	.	.	.	16µM	.	?
CC(=O)Nc1nc(-c2ccccc2)nc(-c2ccccc2OC(C)=O)n1	-50	21µM	?	18µM	?	?
Cc1ccc(CNC(=O)c2ccc(CS(=O)Cc3ccccc3Cl)o2)cc1 (stereo not given)	.	.	.	.	.	?
CCN1CCCC1CN(Cc1cc2cc(C)ccc2[nH]c1=O)C(=O)Nc1ccccc1OC (stereo not given)	.	?	.	21µM	.	?
COc1cc(/C=N/NC(=O)c2sc3nc(C)cc(C)c3c2N)ccc1O	-89	.	?	3.3µM	?	?
CCOC(=O)CSC1=C(C#N)C(c2ccc(Cl)cc2)CC(=O)N1 (stereo not given)	.	.	.	?	.	?
CCCc1ccc2c(C(F)(F)F)cc(C(F)(F)F)cc2n1	.	/	.	.	.	.
Cc1ccc(NC(=O)CCCn2c(=O)c3cccn3c3ccccc32)cc1C	/	/	/	11.6µM	/	16.4µM
COc1ccccc1-c1cc(C(=O)N2CCN(c3ccccc3OC)CC2)no1	.	.	?	?	?	18µM
COc1ccc(NCC(=O)N/N=C/c2cc([N+](=O)[O-])ccc2N2CCCC2)cc1	?	.	.	?	.	21µM
Cn1c(=NC(=O)c2ccc(S(=O)(=O)N3CCCC3)cc2)sc2cc(F)ccc21	/	/	/	.	/	.
CC(C)Oc1cccc(-c2cc(C(=O)N3CCN(c4ncccn4)CC3)c3ccccc3n2)c1	/	15µM	/	/	/	/
Cc1noc(C)c1COc1ccccc1C(=O)N(C)Cc1ccc(C(C)(C)C)cc1	.	?	?	6.51µM	.	7.31µM
SMILES	IL-1B inflam inh	ELG1 DNA repair	HT1080 IDH1KD tx	DT40 TDP1 no CPT	HT1080-NT tox	TDP1 cell CPT
COc1ccc(S(=O)(=O)NCc2ccc(C(=O)N3CCN(c4ccccn4)CC3)cc2)cc1	.	?	.	?	.	8.9µM
COc1ccc(OC)c(S(=O)(=O)N2CCCCC2C(=O)N2CCN(c3ccccn3)CC2)c1 (stereo not given)	.	?	.	.	.	?
CCN(CC)c1cc2c(cc1F)c(=O)c(S(=O)(=O)c1cc(C)ccc1C)cn2Cc1ccccc1	/	/	/	18µM	/	?
CC(C(=O)Nc1ccccn1)(c1ccccc1)c1ccccc1	.	.	.	.	.	.
COc1ccccc1C1(CCN=Cc2ccc(N(C)C)cc2)CCOC(C)(C)C1 (stereo not given)	-64.2	.	.	.	.	.
O=C1c2cccc3c([N+](=O)[O-])ccc(c23)C(=O)N1c1nccs1	-107	?	2.2µM	3.3µM	8.9µM	3.3µM
Nc1ccc(C=Cc2ccc(N)cc2)cc1	.	/	?	18µM	.	21µM
Cc1ccc(S(=O)(=O)Nc2ccc(O)c(Sc3ncn[nH]3)c2)cc1	.	.	.	.	.	.
COC(=O)CS(=O)(=O)c1nc2ccccc2nc1N1CCCCC1	/	/	/	13µM	/	20.6µM
CCC(=O)Nc1cc(C)c(O)c(-c2nc3ncccc3o2)c1	/	/	/	?	/	.
CS(=O)(=O)c1ccc(C(=O)OCC(=O)Nc2ccc(OC(F)(F)F)cc2)cc1[N+](=O)[O-]	/	/	/	10µM	/	8.91µM
COc1ccc(-n2c(=O)c(-c3ccc(Cl)cc3)nc3cnc(N4CCOCC4)nc32)cc1	/	/	/	.	/	.
O=C(c1ccccc1Br)N1CCN(c2ccccc2)CC1	.	.	.	.	.	.
Cc1ccc(C2CCN(C(=S)NC(C)(C)C)C2)cc1 (stereo not given)	.	?	.	?	.	?
Cc1ccccc1-c1cncnc1Nc1ccc(F)cc1	/	/	/	.	/	.
COc1cc(OC)nc(Oc2ccc(N)c(C)c2)n1	.	.	.	.	.	.
COCCNC(=S)N(CCc1c(C)[nH]c2ccc(F)cc12)Cc1ccc(C)cc1	-73	?	?	18µM	?	?
CCc1c(C)sc2c1CCN(C(=O)Nc1ccccc1C(F)(F)F)C2c1ccccc1 (stereo not given)	/	/	/	7.31µM	/	?
O=C1CCCCN1CC(=O)N1CCCC(Nc2ccc(F)c(F)c2)C1 (stereo not given)	.	.	.	?	.	21µM
FC(F)(F)c1cc(CCN2C(=S)NC[C@@H]2c2ccccc2)cc(C(F)(F)F)c1	?	.	.	?	.	?
COc1cc(OC)cc(C(=O)N2CCC(C(=O)NCCc3ccccc3)CC2)c1	.	.	.	7.3µM	.	7.3µM
Cc1cc2c(cc1C)NC(=O)C(C)CN2 (stereo not given)	.	/	.	?	.	.
CCCCn1cc(S(=O)(=O)c2ccc(Cl)cc2)c(=O)c2cc(F)c(N3CCCCC3)cc21	/	/	/	12µM	/	12µM
CN1CCN(c2ncc3nc(-c4cccs4)c(=O)n(Cc4ccc(F)cc4)c3n2)CC1	/	/	/	?	/	13µM

Screening data: PubChem, National Center for Advancing Translational Sciences (NCATS)
